The source of these data is PubChem BioAssay (EPA / NIEHS).

Read-out in assay [1]: Plasminogen activator inhibitor-1 (PAI1), SERPINE1 (gene 5054)
Put plainly: BSK_MyoF_PAI1: BioMAP Diversity Plus: MyoF Assay for Plasminogen activator inhibitor-1 (PAI1) Biomarker Activity (AID 2284256).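 Note: PAI-1 protein level measured by ELISA in fibroblast cultures; PAI-1 read 24 h after compound addition.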 As to conditions: primary human lung fibroblasts. In outline:
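MyoF lung fibroblasts, human primary; compound 24 h; PAI-1 ELISA; positive-direction fit vs DMSO baseline; parallel SRB total-protein staining for cytotoxicity.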

Read-out in assay [2]: Interleukin-8 (IL8), CXCL8 (gene 3576)
Put plainly: BSK_MyoF_IL8: BioMAP Diversity Plus: MyoF Assay for Interleukin-8 (IL8) Biomarker Activity (AID 2284261). The conditions noted are these: primary human lung fibroblasts. In outline:
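Lung fibroblasts (human primary) → chemical exposure → 24 h → IL-8 measured by ELISA. Signal increase scored versus DMSO control.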

Read-out in assay [3]: Decorin, DCN (gene 1634)
Put plainly: BSK_MyoF_Decorin: BioMAP Diversity Plus: MyoF Assay for Decorin Biomarker Activity (AID 2284265). As to conditions: primary human lung fibroblasts. In outline: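 ELISA readout of decorin, 24 h post-dosing; primary human lung fibroblast (MyoF) culture; gain-of-signal fit vs DMSO baseline.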

Assay [4] can be described thus: BSK_MyoF_SRB: Viability Assessment in the BioMAP Diversity Plus: MyoF Assay (AID 2284267).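 Note: total protein by SRB absorbance in parallel cultures as cytotoxicity measure.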 As to conditions: primary human lung fibroblasts. In outline:
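Cytotoxicity in primary human lung fibroblasts is gauged by SRB total-protein staining 24 h after dosing, with DMSO as the negative control.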

Read-out in assay [5]: Monokine induced gamma interferon (MIG), CXCL9 (gene 4283)
The assay is described as follows: BSK_KF3CT_MIG: BioMAP Diversity Plus: KF3CT Assay for Monokine induced gamma interferon (MIG) Biomarker Activity (AID 2284248). As to conditions: primary human keratinocytes with fibroblasts. In outline: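 ELISA read-out of MIG after 24 h chemical exposure of human skin primary co-culture (keratinocytes, foreskin fibroblasts). Gain of signal relative to DMSO negative control was analysed.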

Read-out in assay [6]: Vascular cell adhesion molecule 1 (VCAM1), VCAM1 (gene 7412)
Put plainly: BSK_BF4T_VCAM1: BioMAP Diversity Plus: BF4T Assay for Vascular cell adhesion molecule 1 (VCAM1) Biomarker Activity (AID 2284249). As to conditions: primary human bronchial epithelial cells with fibroblasts. In outline:
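Human bronchial epithelial cell and dermal fibroblast co-culture exposed 24 h. VCAM-1 measured by ELISA; parallel SRB total-protein staining for cytotoxicity. Fitted in positive direction relative to DMSO.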

Read-out in assay [7]: Macrophage Inflammatory Protein-1 Alpha (MIP1a), CCL3 (gene 6348)
The assay is described as follows: BSK_IMphg_MIP1a: BioMAP Diversity Plus: IMphg Assay for Macrophage Inflammatory Protein-1 Alpha (MIP1a) Biomarker Activity (AID 2284255). As to conditions: primary human endothelial cells with macrophages. In outline: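 Co-culture of human venular endothelial cells and macrophages exposed to compounds for 24 h; MIP-1a measured by ELISA relative to DMSO. Cytotoxicity assessed in parallel cultures by sulforhodamine B total-protein staining at 560 nm.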

Read-out in assay [8]: CD69, CD69 (gene 969)
The assay is described as follows: BSK_IMphg_CD69: BioMAP Diversity Plus: IMphg Assay for CD69 Biomarker Activity (AID 2284257). As to conditions: primary human endothelial cells with macrophages. In outline:
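Human venular endothelial cells co-cultured with macrophages; CD69 quantified by ELISA 24 h after compound addition. Activity fitted in the positive direction relative to DMSO baseline; cytotoxicity tracked in parallel cultures via SRB total-protein staining.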

Read-out in assay [9]: Eotaxin 3, CCL26 (gene 10344)
The assay is described as follows: BSK_BF4T_Eotaxin3: BioMAP Diversity Plus: BF4T Assay for Eotaxin 3 Biomarker Activity (AID 2284258). As to conditions: primary human bronchial epithelial cells with fibroblasts. In outline:
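Co-culture of human bronchial epithelial cells and dermal fibroblasts, exposed to chemicals for 24 h versus DMSO. Eotaxin-3 quantified by ELISA; cytotoxicity checked in parallel cultures by sulforhodamine B total-protein staining.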

Read-out in assay [10]: Monocyte Chemoattractant Protein-1 (MCP1), CCL2 (gene 6347)
Put plainly: BSK_BF4T_MCP1: BioMAP Diversity Plus: BF4T Assay for Monocyte Chemoattractant Protein-1 (MCP1) Biomarker Activity (AID 2284259). As to conditions: primary human bronchial epithelial cells with fibroblasts. In outline:
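Co-culture of bronchial epithelial cells and dermal fibroblasts dosed with chemical; MCP-1 measured by ELISA 24 h later. Activity fitted in positive direction versus DMSO; cytotoxicity checked by SRB staining in parallel cultures.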

Read-out in assay [11]: CD90, THY1 (gene 7070)
Put plainly: BSK_BF4T_CD90: BioMAP Diversity Plus: BF4T Assay for CD90 Biomarker Activity (AID 2284262). As to conditions: primary human bronchial epithelial cells with fibroblasts. In outline: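 Co-culture of human bronchial epithelial cells and dermal fibroblasts, 24 h compound exposure. Cell-surface CD90 measured by ELISA relative to DMSO; parallel SRB total-protein staining for cytotoxicity.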

Read-out in assay [12]: Interleukin-8 (IL8), CXCL8 (gene 3576)
Put plainly: BSK_BF4T_IL8: BioMAP Diversity Plus: BF4T Assay for Interleukin-8 (IL8) Biomarker Activity (AID 2284263). As to conditions: primary human bronchial epithelial cells with fibroblasts. In outline: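 Human bronchial epithelial cells with dermal fibroblasts co-culture; IL-8 measured by ELISA 24 hours after dosing, fitted vs DMSO. Cytotoxicity tracked in parallel cultures by SRB total-protein staining.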

Read-out in assay [13]: Interleukin-1 alpha (IL1a), IL1A (gene 3552)
The assay is described as follows: BSK_BF4T_IL1a: BioMAP Diversity Plus: BF4T Assay for Interleukin-1 alpha (IL1a) Biomarker Activity (AID 2284264). As to conditions: primary human bronchial epithelial cells with fibroblasts. In outline:
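Human bronchial epithelial cells co-cultured with dermal fibroblasts, dosed and read at 24 h. Secreted/surface IL-1α quantified by ELISA; gain-of-signal fitted relative to DMSO baseline. Parallel SRB total-protein staining tracked cytotoxicity.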

Values joined by “and” are separate entries in the source; they are usually repeats but may differ in a detail not shown here. Equal entries are not always repeated. Active and inactive are the calls of the source. Rule for the calls: active = hit-call score of the fitted dose curve at least 0.9, where 1 is the maximum; inactive = score below 0.9.

`CCN(CC)c1ccc(C=O)cc1`: the result in assay [1], in assay [2], in assay [3] and in assay [4] was inactive.

As for `CO[Si](C)(CCC(F)(F)C(F)(F)C(F)(F)C(F)(F)C(F)(F)C(F)(F)F)OC`, the result in assay [5], in assay [6], in assay [7], in [8], in [9] and in assay [10] was inactive. In addition, the result in [2], in assay [11], in [12], in assay [13], in [3] and in assay [4] was inactive.

With `O=C(c1ccccc1)c1ccc(O)cc1O`, the result in assay [2], in assay [3] and in assay [4] was inactive.

Take `CC(C)CCCC(C)CCO` (stereo not given): the outcome in [1], in assay [2] and in [3] was inactive. In addition, in assay [4], the AC50 – broadly, the concentration giving half of the maximal activity seen – was 34.5 µM (active).

As for `COC(F)(C(F)F)C(F)(F)F` (stereo not given), the result in [5], in assay [6], in assay [7], in assay [8], in assay [9] and in [10] was inactive. Besides, the outcome in assay [2], in assay [11], in [12], in [13], in assay [3] and in assay [4] was inactive.

For the compound `CCN(CC)c1ccc2c(c1)Oc1cc(N(CC)CC)ccc1C21OC(=O)c2ccccc21`, the outcome in [2], in assay [3] and in [4] was inactive.

On to `Brc1nc2ccccc2s1`, for which the result in assay [1], in assay [2], in assay [3] and in [4] was inactive.

`Cc1ccc(S(=O)(=O)C(I)I)cc1`: in [2], the outcome was inactive. In addition, the values for the AC50 in assay [3] and in assay [4] were 5.2 µM (active) and 8.6 µM (active), respectively.

`O=C(O)CCC(F)(F)C(F)(F)C(F)(F)F`: the outcome in [5], in [6], in [7], in assay [8], in assay [9] and in assay [10] was inactive. Further, the outcome in [2], in assay [11], in assay [12], in assay [13], in assay [3] and in assay [4] was inactive.

As for `O=C=Nc1cccc2c(N=C=O)cccc12`, the outcome in [1], in assay [2], in assay [3] and in assay [4] was inactive.

As for `OCCCC(F)(F)C(F)(F)C(F)(F)C(F)(F)C(F)(F)C(F)(F)C(F)(F)C(F)(F)F`, the AC50 in assay [5] is 14.8 µM (active) and 15.3 µM (active); in [6], 13.9 µM (active) and 16.8 µM (active); in assay [7] it was 41 µM (active) and 56.7 µM (active); in assay [8], 40.1 µM (active) and 48.6 µM (active); in assay [9] it was 24.7 µM (active) and 24.9 µM (active); in assay [10] it was 21.6 µM (active) and 18 µM (active). In addition, the AC50 was 11.9 µM (active) and 9.9 µM (active) in assay [2]; 20.6 µM (active) and 19.2 µM (active) in assay [11]; 47.9 µM (active) and 24.3 µM (active) in assay [12]; 46.4 µM (active) and 45.7 µM (active) in assay [13]; 16.4 µM (active) and 14.4 µM (active) in [3]; 12.9 µM (active) and 12.4 µM (active) in [4].

`NCC(F)(F)C(F)(F)C(F)(F)C(F)(F)C(F)(F)C(F)(F)F`: the outcome in [5], in [6], in [7], in assay [8], in assay [9] and in assay [10] was inactive. In addition, the result in assay [2], in assay [11], in [12], in assay [13], in assay [3] and in assay [4] was inactive.
